# D2 PAM-1 – Beta-Arrestin HTS for Positive Allosteric Modulators of the Human D2 Dopamine Receptor: Potentiators | D(2) dopamine receptor (Homo sapiens), P14416 | DiscoveRx D2 beta-arrestin cells, luminescence, 90 min; 100% = 57 uM dopamine signal | potentiation, % (test concentration not listed) | 360,000 tested, 0.23% active | AID 624464, 2012; in the data active = potentiation above about 50%; inconclusive = mostly about 30% to 49%
#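 D2 cells co-treated with compound plus 50 nM dopamine (EC20) for 90 min at 37 deg C to detect potentiation. Beta-arrestin recruitment was read as enzyme-fragment luminescence after 1 h at ambient temperature. Full response was set by 57 uM dopamine.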
# D2 ag-1 – HTS Assay for Allosteric Agonists of the Human D2 Dopamine Receptor: Primary Screen for Agonists. activation, % at 2 µM. HEK293 T-REx D2 cells, calcium flux agonist mode. D(2) dopamine receptor (Homo sapiens), P14416. 340,000 tested, 0.53% active;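 active = activation over 3 SD above normal in the single-dose calcium agonist read, cut at about 30% in these data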; note: 0% is about no effect
#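 Calcium-flux readout, 1 cycle/sec over 180 s following compound pin transfer, in inducible HEK293 Trex D2 cells (force-coupled); dopamine controls included. Positive calcium responses during this window marked compounds as potential agonists.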
# D2 antagonist – HTS Assay for Allosteric Antagonists of the Human D2 Dopamine Receptor: Primary Screen for Antagonists. 340,000 tested, 2% active. inhibition, % at 10 µM. HEK293 TREx D2 cells, calcium flux, dopamine EC80; in the data active = inhibition above about 30%; inactive = below that, where a call was filed; note: 0% is about no effect
#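 Inhibition of EC80 dopamine-driven calcium flux, recorded kinetically, defines activity here; cells are a tetracycline-induced HEK293 T-REx line expressing force-coupled D2.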
# D2 PAM-2 – HTS Assay for Positive Allosteric Modulators of the Human D2 Dopamine Receptor: Primary Screen for Potentiators; AID 485347, 2010; 340,000 tested, 0.34% active; HEK293 T-REx D2, calcium flux, EC20 dopamine potentiation; potentiation, % at 10 µM;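 active = potentiation over 3 SD above the plate norm, cut at about 30% in these data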; note: 0% is about no effect
#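 Cells plated with tetracycline inducer and held overnight at 30 C; calcium dye loaded 30–90 min at room temperature; baseline taken, compound added and read 180 s; EC20 dopamine then added and read 180 s.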
# D2 ag-2 – Beta-Arrestin HTS for Positive Allosteric Modulators of the Human D2 Dopamine Receptor: Agonists | 360,000 tested, 0.084% active | D(2) dopamine receptor (Homo sapiens), P14416 | AID 624465, 2012 | activation, % (test concentration not listed) | DiscoveRx PathHunter D2 beta-arrestin, luminescence, 90 min; 100% = 57 uM dopamine signal; in the data active = activation above about 40%; inconclusive = between about 15% and that limit
#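 DiscoveRx PathHunter D2 beta-arrestin cells (2,100/well) attached overnight, then compound-stimulated 90 min at 37 C in HBSS/10 mM HEPES/0.1% Tween-20 buffer; beta-galactosidase complementation read by luminescence after 1 h at ambient temperature. Dopamine 57 uM final (EC100) as control.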
# D3 arrestin ag – qHTS of D3 Dopamine Receptor Agonist: D3 Dopamine Receptor B-arrestin Agonist Confirmatory Assay. shares compounds with D2 ag-1. DiscoveRx D3 beta-arrestin cells, luminescence, 90 min. Potency, µM (series often up to 76.9 µM), inactives show at the top dose activation, usual class: activators. 2,300 tested, 4% active;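 note: potency is the fitted concentration of half-maximal effect; 100% = dopamine control response; nearly all actives have a fitted effect of over 70% in size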
# Target sequence (P35462 whole entry, looked up): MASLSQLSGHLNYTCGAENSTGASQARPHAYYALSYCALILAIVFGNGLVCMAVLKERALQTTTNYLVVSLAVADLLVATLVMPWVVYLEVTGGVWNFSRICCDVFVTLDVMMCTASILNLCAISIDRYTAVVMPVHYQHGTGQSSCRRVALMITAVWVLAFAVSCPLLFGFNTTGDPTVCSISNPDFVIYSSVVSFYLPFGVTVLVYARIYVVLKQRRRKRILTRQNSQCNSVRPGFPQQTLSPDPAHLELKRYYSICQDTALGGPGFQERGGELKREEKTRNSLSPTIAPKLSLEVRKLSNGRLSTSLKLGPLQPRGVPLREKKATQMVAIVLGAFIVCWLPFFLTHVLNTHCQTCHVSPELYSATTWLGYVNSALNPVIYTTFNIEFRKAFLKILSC
# D2 ag-3 – qHTS of D3 Dopamine Receptor Agonist: D2 Dopamine Receptor B-arrestin Agonist Counterscreen; shares compounds with D2 ag-1; DiscoveRx PathHunter D2 beta-arrestin, luminescence, 90 min; response scale: percent relative to full dopamine signal; Potency, µM (doses to about 76.9 µM), inactives show top-dose activation, usual class: activators; 2,300 tested, 5.9% active; note: potency is the fitted concentration of half-maximal effect; % of control where 0% means no effect; nearly all actives have a fitted effect of over 70% in size
# Starred values were filed as active, the others as inactive; ? = inconclusive; nt = no result given. Most compounds without a hit are left out; they make up all but 2.4% or so of the library. Unless noted, calls come from the whole dose curve; as a rule, active = well fitted activation curve with a large enough effect; inconclusive = small, poorly fitted or top-dose-only effect; inactive = flat fitted curve, though single readings scatter.
SMILES,D2 PAM-1,D2 ag-1,D2 antagonist,D2 PAM-2,D2 ag-2,D3 arrestin ag,D2 ag-3
O=C(COc1coc(CN2CCN(c3ccccc3)CC2)cc1=O)Nc1ccccc1,-31.1,45.7*,26.4,-5.7,9.3,11.5%,17.5%
CCC1(c2ccccc2)NC(=O)N(CC(=O)NNC(=O)CCN2CCN(c3ccccc3)CC2)C1=O (centres undefined),-10.0,67.7*,88.6*,-41.5,12.5,11.5%,21.5%
COc1cccc(-c2noc(N)c2C#N)c1,?,-0.1,-1.1,2.7,?,nt,nt
CCOc1ccc(NC(=O)CCN2CCN(C)CC2)cc1,-5.6,0.0,-13.1,17.7,3.4,nt,nt
COc1ccc2sc(N(Cc3cccnc3)C(=O)C3CCCCC3)nc2c1,nt,0.7,nt,-2.9,nt,nt,nt
CC1CCN(C(=O)c2cccc(NC(=O)c3nsc4ccccc34)c2)CC1,nt,nt,nt,3.5,nt,nt,nt
Cn1ccc2ccc(C3=CC(=O)C[C@H](c4ccc(F)cc4)C3)cc21,-5.0,-0.5,-9.9,-12.4,-3.0,-5.2%,1.1%
[N-]=C=C1C(=S)NC(=O)[C@H]([n+]2ccccc2)[C@H]1c1ccc(Cl)cc1,-4.7,0.8,-9.1,6.0,5.1,nt,nt
CCOc1ccc(NC(=O)CCN2CCN(c3ccccc3F)CC2)cc1,13.7,79.0*,76.9*,-20.5,?,?,?
COc1ccc(N2CC(NC(=O)/C=C\c3ccccc3)CC2=O)cc1 (centres undefined),nt,-0.1,nt,-2.5,nt,nt,nt
Cc1cc(NC(=O)CSc2cn(CCNC(=O)c3ccccc3)c3ccccc23)no1,2.6,-1.3,3.3,5.7,2.8,nt,nt
O=C(NCc1ccncc1)c1ccc(NS(=O)(=O)c2ccc(F)cc2)cc1,-8.2,nt,nt,nt,0.9,-3.1%,-4.6%
CN(C)c1ccc(C(=O)NCc2ccc3c(c2)CCN3C(=O)c2ccccc2)cc1,nt,0.5,nt,6.6,nt,nt,nt
CCc1ccccc1NC(=O)CCCN1C(=O)c2cccnc2C1=O,-6.1,41.1*,-14.2,-16.5,-0.4,-5.5%,-4.5%
Cc1ccc(-c2cn3nc(N4CCCC(C(=O)Nc5ccc(F)cc5)C4)sc3n2)cc1 (centres undefined),nt,0.5,nt,-14.0,nt,nt,nt
CCN1CCc2c(sc(NC(=O)c3ccc(C(=O)c4ccccc4)cc3)c2C(N)=O)C1,-9.0,74.3*,4.8,-18.5,-3.4,-8.1%,2.4%
CCC(CC)c1nnc(NC(=O)c2cc(-c3ccccc3)nc3ccccc23)s1,-14.1,nt,nt,nt,-0.6,-12.4%,-1.6%
COc1ccc(-c2ccc(SCC(=O)N3CCCC3)nn2)cc1OC,5.6,1.1,18.2,-2.0,0.8,1.2%,-2.1%
Cc1cc(C(=O)NNC(=O)c2ccc(C(F)(F)F)cc2)no1,-5.6,0.8,18.6,1.1,-1.4,-5.9%,-6.1%
CCN(C(=O)c1cc2c(=O)oc3ccccc3c2s1)c1ccc(C)c(C)c1,nt,0.4,nt,5.9,nt,nt,nt
Cc1ccc(-c2nc3ccccc3c(=O)n2O)cc1,0.7,-0.4,-10.8,21.8,-5.4,nt,nt
CSc1c(CC(=O)Nc2ccccc2C(F)(F)F)n(Cc2ccccc2)c2ccccc12,-21.5,28.1,-12.4,-21.1,-3.8,-0.6%,6.5%
Cc1ccc(/C=C/C(=O)Nc2ncc(C)s2)o1,25.3,-0.2,-3.9,7.8,9.8,nt,nt
COc1ccccc1CNC(=O)C(=O)NCC1CCCN1S(=O)(=O)c1cc(C)ccc1C (centres undefined),-12.0,nt,nt,nt,-0.7,nt,nt
N#C/C(=N\Nc1ccccc1)C(N)=S,-29.0,1.1,3.6,-1.3,-11.0,-10.4%,-18.9%
SMILES,D2 PAM-1,D2 ag-1,D2 antagonist,D2 PAM-2,D2 ag-2,D3 arrestin ag,D2 ag-3
COc1ccc(C)cc1NS(=O)(=O)c1ccc2c(c1)CCCN2C(C)=O,nt,1.4,nt,-0.3,nt,nt,nt
O=C(O)/C=C/C(=O)NCCc1ccccc1,-8.9,77.9*,60.9*,-20.7,7.1,-3.0%,4.6%
Cn1c(NCCCO)nc2c1c(=O)n(Cc1cccc(F)c1)c(=O)n2C,nt,-0.8,nt,16.9,nt,nt,nt
Cc1c(CNC(C)CCc2ccccc2)c(C(=O)O)c(C)n1Cc1ccc(F)cc1Cl (centres undefined),nt,nt,nt,0.3,nt,nt,nt
COc1ccc(CN=Cc2[nH]c3ccc(Br)c(Cl)c3c2O)cc1,-1.7,50.7*,42.5*,-14.3,4.8,29.2%,28.4%
COc1ccccc1NS(=O)(=O)c1cc([N+](=O)[O-])ccc1N/N=C/c1c(C)[nH]c2ccccc12,-16.5,19.3,-25.6,15.3,-16.1,-42.7%,-14.2%
CN(CC(=O)Nc1ccccc1Br)C(=O)c1ccc2c(=O)n3c(nc2c1)CCC3,0.6,0.2,24.1,-10.3,0.0,-1.9%,-7.2%
Cc1cc[n+](-c2[nH]c(=O)sc2/C=N/NC([S-])=Nc2ccccc2)cc1,-13.5,0.4,-11.6,0.0,-2.2,nt,nt
CC(=O)c1ccc(NC(=O)CN2CCN(c3ncccn3)CC2)cc1,21.2,74.3*,77.4*,-23.3,46.6*,?,?
COc1ccccc1CN1CCN(Cc2nc(-c3ccc(C)cc3)oc2C)CC1,-4.6,0.0,-0.7,-6.4,-4.5,nt,nt
Cc1ccc(CCNc2nc3c(S(=O)(=O)c4ccc(C)cc4)nnn3c3ccsc23)cc1,nt,nt,nt,5.7,nt,nt,nt
O=CNc1ccccc1,-13.8,0.2,-7.7,-8.4,2.3,-4.1%,-2.3%
C[C@@H]1CN([C@H](C)CO)C(=O)CCCn2nncc2CO[C@H]1CN(C)Cc1cccc(C(=O)O)c1,-3.7,nt,nt,nt,-2.6,nt,nt
Cc1cc(C(=O)NC2CCCC2)c2ccccc2n1,-8.3,nt,nt,-1.0,1.5,nt,nt
CC(C)n1cnc2c(Nc3ccc(C(=O)O)cc3)nc(Cl)nc21,0.7,-0.5,-15.8,10.2,-1.9,nt,nt
CSC(=Nc1ccccc1)N=C(SCc1ccccc1)N(C)C,-32.1,nt,nt,nt,-4.6,nt,nt
CC(C)c1nnc(NC(=O)c2cc3cc(Br)ccc3oc2=O)s1,-3.5,2.3,-3.3,-5.8,5.9,-0.8%,-0.4%

# Screens deposited in PubChem by National Center for Advancing Translational Sciences (NCATS).
